Experimental data: PubChem BioAssay (NCI)
This is part of a sample that, as a whole, favours compounds with a hit. Of some 83,000 tested, about 20% had one in any assay.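 The test compound was applied at a single concentration to cells in 96-well plates for 48 hours, and percent growth was recorded.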 Values without a mark were called inactive. Calls of active or inactive are those of the source. The calls were made as follows: active = growth percent below 10; inactive = the rest.

What was measured:
Assay in all cases: NCI-60 one-dose screen, 48 h (100 = growth as untreated, 0 = no growth, -100 = all killed)
Settings in all cases: 10 µM unless noted
[1] = tested on: SR leukemia
[2] = tested on: RPMI-8226 leukemia
[3] = tested on: OVCAR-8 ovarian
[4] = tested on: OVCAR-5 ovarian
[5] = tested on: OVCAR-4 ovarian
[6] = tested on: SK-OV-3 ovarian
[7] = tested on: IGROV1 ovarian
[8] = tested on: OVCAR-3 ovarian
[9] = tested on: HS 578T breast
[10] = tested on: NCI/ADR-RES ovarian

SMILES | growth [1] | growth [2] | growth [3] | growth [4] | growth [5] | growth [6] | growth [7] | growth [8] | growth [9] | growth [10]
COc1ccc(Cl)cc1NC(=O)c1cc2c([nH]1)-c1nc(N)sc1CCC2 | 79.4% | 108% | 101% | 103% | 111% | 98.4% | 106% | 106% | 108% | 92.7%
Cc1nccc2c3ccc(OCc4cn(Cc5ccc(Br)cc5)nn4)cc3n(CCCc3ccccc3)c12 | 77.8% | 72.9% | 60.8% | 106% | 50.9% | 81.6% | 77.4% | 82.1% | 66.9% | 78.8%
CC[C@@]1(O)C(=O)OCc2c1cc1n(c2=O)Cc2c-1nc1ccccc1c2/C=N/OC(C)(C)C | -6.28% (active) | -2.84% (active) | 3.32% (active) | 10.5% | 30.1% | -15.7% (active) | 8.28% (active) | -27.3% (active) | 33% | 1.09% (active)
COc1ccc(/C=C/C(=O)c2ccc(-n3cc(CN4CCN(c5cc6c(cc5F)c(=O)c(C(=O)O)cn6C5CC5)CC4)nn3)cc2)cc1OC | -12.4% (active) | -15.8% (active) | 39.7% | 72.3% | 73.7% | 67.5% | -24.8% (active) | -16.1% (active) | 21.5% | 82%
Clc1ccc2c(NCCNc3nc(Cl)nc4ccccc34)ccnc2c1 | -27.3% (active) | -50.7% (active) | -62.5% (active) | -49.9% (active) | -72% (active) | -80.4% (active) | -85% (active) | -78% (active) | -41.9% (active) | 38.5%
COc1cc(C(=O)NNC(=O)c2ccccc2C(=O)O)cc(OC)c1OC | -10.9% (active) | 10.8% | 39.5% | 84.5% | 77.7% | 52% | 50.2% | 29% | 67.8% | 37.7%
CCN(CC)CCNC(=O)c1c(C)[nH]c(/C=C2\C(=O)Nc3cc(NC(=O)NC(=O)c4ccc(OC)cc4F)ccc32)c1C | 10.6% | 75.7% | 34% | 120% | 111% | 129% | 98.5% | 111% | 84.4% | 88.3%
Cc1nc(-c2ccc(Cl)cc2)ccc1NC(=O)Nc1cccc(C(F)(F)F)c1 | 59.6% | 85.3% | 98.9% | 121% | 108% | 110% | 111% | 111% | 103% | 98.1%
[2H]c1nc(Nc2ncc(F)c(-c3cc(F)c4nc(C)n(C(C)C)c4c3)n2)c([2H])c([2H])c1CN1CCN(CC)CC1 | 11.7% | 34.7% | 74.3% | 49.8% | 66.1% | 35.7% | 39.1% | 73.1% | 29.9% | 71%
COc1cc(/C=C2/Oc3cc4occc4c(OC)c3C2=O)ccc1OCC(=O)Nc1ccncc1 | 102% | 91.4% | 104% | 113% | 111% | 93.1% | 96.3% | 99.8% | 95.1% | 107%
CCN(CC)C(=O)C1CCN(C(=O)c2ccccc2)CC1 | 102% | 97.8% | 103% | 108% | 106% | 102% | 103% | 104% | 97% | 97.9%
Cc1ccc2c(C3C(C#N)=C(N)Oc4cc5ccccc5cc43)cc(=O)oc2c1 (stereo not drawn) | 16.9% | 21.9% | 24.5% | 49.7% | 67.6% | 28.3% | 39.7% | -4.72% (active) | 51.6% | 11.8%
O=C(O)c1cccc(S(=O)(=O)c2ccccc2)c1 | 97.1% | 103% | 112% | 99% | 102% | 116% | 100% | 107% | 91.6% | 104%
O=C(O)c1ccc(-n2cc(/C=N/Nc3ccc(Cl)cc3)c(-c3ccc(F)c(F)c3)n2)cc1 | 68.9% | 24% | 86.6% | 83.7% | 80.3% | 100% | 79.2% | 75.2% | 84.5% | 73.1%
O=C(c1cc(-c2ccc(Cl)cc2)nc2ccccc12)N1N=C(c2ccccc2)CC1c1cc(-c2ccccc2)nn1-c1ccccc1 (stereo not drawn) | 73.4% | 86.8% | 87.1% | 89.4% | 64.3% | 93.8% | 60.8% | 68.8% | 89.3% | 81.5%
CN1C(=O)C2(NN=C(c3cccc4ccccc34)S2)c2ccccc21 (stereo not drawn) | 28.5% | 18.2% | 26.2% | 50.2% | 20% | 26.5% | 39.4% | 40.2% | 51.1% | 29%
CCN(CC)CCN1C(=O)c2c(c3c4ccccc4[nH]c3c3[nH]c4ccccc4c23)C1=O | 4.92% (active) | 74.9% | 78.5% | 88.7% | 72% | 83.1% | 83.3% | 95.4% | 86.7% | 71.3%
C=C1C(=O)O[C@H]2[C@H]1CC/C(COC(=O)c1cc(OC)c(OC)c(OC)c1)=C\CC[C@@]1(C)O[C@@H]21 | -13.2% (active) | -36.2% (active) | -45.7% (active) | -12.4% (active) | 20.1% | 97.6% | -8.27% (active) | -69.8% (active) | 32.9% | 10.9%
O=C1c2ccccc2C(=O)c2c(NCCN=Cc3c(O)ccc4ccccc34)cccc21 | 32% | 78.7% | 69.9% | 112% | 94.3% | 84.2% | 65.5% | 83.7% | 82.7% | 85.5%
Cc1c(C(C)(C)C)cc(C(C)(C)C)c2c1CN(C)CO2 | 103% | 110% | 105% | 110% | 105% | 102% | 114% | 102% | 105% | 99.5%
CC1OC(n2c3ccccc3c3c4c(c5c6ccccc6[nH]c5c32)C(=O)N(CCN[C@@H]2CCC[C@H]2N)C4=O)CC(O)C1O (stereo partly drawn) | -19.1% (active) | -5.48% (active) | 18% | 49.2% | 24.7% | 20.1% | 22.7% | 27.7% | 30% | 77.6%
COc1cc(/C=C/C(=O)N2CCC=CC2=O)cc(OC)c1OC | 10.3% | -11.3% (active) | 4.06% (active) | 86.6% | 48.8% | 105% | 30.9% | 18.5% | 84.5% | 67.2%
CCOC(=O)c1[nH]c(-c2ccc(Cl)cc2)cc1-c1cccnc1 | 12.9% | 4.59% (active) | 39.3% | 47.3% | 51.1% | 7.46% (active) | 43.9% | -7.92% (active) | 16.3% | 12.1%
O=S1(=O)N(CCNc2nccc(-c3c(-c4cccc(O)c4)nc4sccn34)n2)CCN1Cc1ccccc1 | 55.4% | 47.4% | 48.3% | 113% | 110% | 52.9% | 51.9% | 64.9% | – | 74%
Cc1cc(N2CCOCC2)nc(N(CCNc2ccnc3cc(Cl)ccc23)Cc2ccco2)n1 | -22.6% (active) | -21.6% (active) | 34.6% | 101% | 37.2% | 91.1% | 40.7% | -64.3% (active) | 64% | 50.8%
COc1cccc(/C=N/C(=S)NC2(C)C3CCC(C3)C2(C)C)c1O (stereo not drawn) | 38.4% | 73.5% | 85.4% | 102% | 45.5% | 102% | 64.3% | 73.2% | – | 83.7%
Cc1ccc(-c2nc3c(N=Nc4ccc(S(N)(=O)=O)cc4)c(N)nn3c(N)c2C#N)cc1 | 28.9% | -16.4% (active) | 44.1% | 78.7% | 52.2% | 63.8% | 37.4% | 23.6% | 39.4% | 99.9%
